Rows were chosen to be rich in hits. Some 2.3% of all compounds tested hit in one or more screens of this group.
AmpC inh detg: blocks E. coli AmpC beta-lactamase in detergent assay; AmpC hydrolysis of nitrocefin, absorbance 480 nm, 0.01% Triton; Potency, µM (highest dose often 114 µM), without a hit: top-dose activity change, negative = inhibition, hits mostly inhibitors; 0.041% of 370,000 active;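 note: 0% = no-compound wells and -100% = no-enzyme wells; nearly all actives have a fitted effect of over 25% in size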
Target sequence (P00811 whole entry, looked up): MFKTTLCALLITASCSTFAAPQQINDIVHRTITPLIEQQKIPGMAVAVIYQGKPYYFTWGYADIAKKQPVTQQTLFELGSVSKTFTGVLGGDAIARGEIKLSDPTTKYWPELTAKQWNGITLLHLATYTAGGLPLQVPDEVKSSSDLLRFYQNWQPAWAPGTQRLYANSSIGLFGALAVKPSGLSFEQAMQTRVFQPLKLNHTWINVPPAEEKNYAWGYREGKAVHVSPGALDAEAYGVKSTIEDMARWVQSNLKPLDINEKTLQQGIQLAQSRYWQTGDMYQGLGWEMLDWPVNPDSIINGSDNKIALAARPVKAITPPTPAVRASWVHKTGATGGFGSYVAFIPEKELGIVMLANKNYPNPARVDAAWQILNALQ
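20 mM phosphate pH 7.0 + 0.01% (detergent screen) or 0.0001% Triton X-100; 5.3 nM AmpC reagent; cpd preinc 15 min RT; nitrocefin (800 uM stock) to start; A480 q20 s × 4 min; Activity was normalised to no-enzyme and no-compound control wells.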
Lassa entry inh: inhibitors of Lassa virus binding or cell entry; 1.2% of 300,000 active; Lassa virus pseudotype entry inhibition, cell reporter; Potency, µM (series often up to 37.9 µM), inactives show at the highest dose activity change, negative = inhibition, actives largely listed as inhibitors; calls by dose curve; tested in HEK293 cells; note: nearly all actives have a fitted effect of over 50% in size
MARV entry inh: blocks Marburg virus binding to or entry into cells; Marburg virus pseudotyped entry inhibition, cell reporter; 1.8% of 300,000 active; Potency, µM (doses to about 37.8 µM), for inactives: top-dose activity change, negative = inhibition, most hits filed as inhibitors; calls by dose curve; tested in HEK293 cells
AmpC no deterg: AmpC beta-lactamase inhibition without detergent; AmpC nitrocefin hydrolysis, absorbance 480 nm, 0.0001% Triton; 0.52% of 330,000 active; P00811; AID 485341; Potency, µM (titrated, usually from 57.1 µM), for inactives: at the highest dose activity change, negative = inhibition, usual class: inhibitors;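 note: plate controls were no compound for no effect and no enzyme for full effect; nearly all actives have a fitted effect of over 20% in size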
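AmpC (5.3 nM in the dispensed reagent) in 20 mM phosphate pH 7.0 with 0.01% (detergent screen) or 0.0001% Triton X-100 was preincubated with compounds for 15 min at room temperature. Nitrocefin was then added from an 800 uM solution, and hydrolysis was followed at 480 nm.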
AMA1 RON2 block: disrupts binding of P. falciparum AMA1 to RON2; AlphaScreen AMA1-biotinylated RON2 peptide binding; Potency, µM (series often up to 58.2 µM), for the others: top-dose activity change, negative = inhibition, usual class: inhibitors; 0.2% of 360,000 active;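 note: 0% = vehicle wells and -100% = peptide control; nearly all actives have a fitted effect of over 45% in size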
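AMA1 (3D7) with his tag at 25 nM final met compounds first, then biotinylated RON2 peptide at 25 nM; detection used donor plus acceptor beads, 10 µg/mL apiece, read by AlphaScreen after 30 min at room temperature.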
Numbers without * were called inactive; ! = not confirmed by another sample; [ ] = remark or other dose. Unless noted, calls come from the whole dose curve; as a rule, active = well fitted curve in the direction sought with a large enough effect; inconclusive = small, poorly fitted or top-dose-only effect, or another doubt; inactive = no such curve, though single readings can be large; an effect the other way counts as inactive or inconclusive. Unless noted, % is set by controls: 0 for no effect and ±100 for the full control effect; potency is the fitted concentration of half-maximal effect.

How did O=C1CC(N2CC=C(c3ccccc3)CC2)C(=O)N1c1ccc(F)cc1 (configuration not stated) do in these assays?
AmpC inh detg: inconclusive; AmpC no deterg: 45µM*; AMA1 RON2 block: 2%

How did COc1ccc(-n2ccnc(NCCc3ccc(S(N)(=O)=O)cc3)c2=O)cc1 do in these assays?
AmpC inh detg: -5%; Lassa entry inh: -5%[46.1 µM]

Results for COc1ccc(CNc2nc3ccccc3n2C)c(OC)c1 ?
AmpC inh detg: 5%; Lassa entry inh: -27%; MARV entry inh: -23%; AmpC no deterg: -1%; AMA1 RON2 block: -8%

How did CC(=O)c1c(C)[nH]c(-c2ccccc2)nc1=S do in these assays?
AmpC inh detg: 11%; Lassa entry inh: 12%; MARV entry inh: 15%[46.1 µM]; AmpC no deterg: -18%; AMA1 RON2 block: 82%

Results for CCOc1ccccc1CNC(=O)c1cnc2sc(N(CC)CC)nn2c1=O ?
AmpC inh detg: 0%; Lassa entry inh: -27%[46.1 µM]

What do the screens show for `Cc1ccc(-c2csc(NC(=O)CSc3nc(C)cc(=O)[nH]3)n2)cc1`?
AmpC inh detg: -8%; Lassa entry inh: 11%; MARV entry inh: -9%; AmpC no deterg: 14µM*; AMA1 RON2 block: 1%

Results for Cc1ccc(SCC(=O)c2c(C)nc3cc(C)ccn23)cc1 ?
AmpC inh detg: 4%; AmpC no deterg: -28%; AMA1 RON2 block: -4%

Results for CCCCC[n+]1ccn(C2=C([O-])c3ccccc3C(=O)/C2=N\S(=O)(=O)c2ccccc2)c1 ?
AmpC inh detg: -6%; Lassa entry inh: inconclusive; MARV entry inh: 22µM*; AmpC no deterg: 0%; AMA1 RON2 block: -15%

Results for CCC(=O)NC(=S)Nc1ccc(S(=O)(=O)NC2CCCCC2)cc1 ?
AmpC inh detg: 10%; Lassa entry inh: -8%; MARV entry inh: -2%; AmpC no deterg: 13µM*; AMA1 RON2 block: -3%

Results for COc1ccc(Cl)cc1NC(=O)Cn1c2ncccc2c(=O)n1-c1ccc(C)c(C)c1 ?
AmpC inh detg: 2%; Lassa entry inh: 12%[46.1 µM]

Results for CC(C)CC(C(=O)NCC1CCCO1)N(C(=O)Cn1nnc(-c2ccc(F)cc2)n1)c1cccc(C(F)(F)F)c1 (configuration not stated) ?
AmpC inh detg: 2%; Lassa entry inh: -1%; MARV entry inh: inconclusive; AmpC no deterg: 5%; AMA1 RON2 block: 8%

How did O=C(N/N=C/c1ccc(F)cc1)c1sccc1OCc1ccc(F)cc1 do in these assays?
AmpC inh detg: inconclusive; Lassa entry inh: inconclusive; MARV entry inh: 2.2µM*; AmpC no deterg: -23%; AMA1 RON2 block: 5%

How did CCC(NC(=S)NCc1ccc(F)cc1)c1ccc(C)cc1 (configuration not stated) do in these assays?
AmpC inh detg: 6%; Lassa entry inh: inconclusive; MARV entry inh: 10µM*; AmpC no deterg: -49%; AMA1 RON2 block: 16%

How did Cc1cccc(N2CCN(C(=O)C(Cc3ccccc3)n3cccc3)CC2)c1C (configuration not stated) do in these assays?
AmpC inh detg: inconclusive; MARV entry inh: 0%; AmpC no deterg: 1µM*; AMA1 RON2 block: -20%

How did Cc1nc2nc(-c3ccccc3)cn2nc1C do in these assays?
AmpC inh detg: -10%; Lassa entry inh: 12µM*; MARV entry inh: inconclusive; AMA1 RON2 block: 42%

How did Cc1cc(C)nc(NC(=NCCc2c[nH]c3ccccc23)NC(=O)c2ccco2)n1 do in these assays?
AmpC inh detg: -6%; Lassa entry inh: inconclusive; MARV entry inh: 11µM*; AmpC no deterg: 60%; AMA1 RON2 block: 8%

What do the screens show for `O=C(COC(=O)c1c2c(nc3ccccc13)/C(=C/c1ccco1)CC2)NC1CCCC1`?
AmpC inh detg: -11%; Lassa entry inh: 13µM*; MARV entry inh: inconclusive; AmpC no deterg: 18µM*; AMA1 RON2 block: -9%

What do the screens show for `CCOC(=O)CN1C(=O)NC(c2cccc(F)c2)C(C(C)=O)=C1C` (configuration not stated)?
MARV entry inh: 13%[14.2 µM]

How did Cc1ccc(S(=O)(=O)N2CCC(C(=O)N[C@@H](C)C(=O)Nc3ccc4c(c3)OCO4)CC2)cc1 do in these assays?
AmpC inh detg: 35µM*; Lassa entry inh: 9%; MARV entry inh: 8%; AmpC no deterg: 8%; AMA1 RON2 block: 11%

How did C[C@@H]1C=CCCO[C@]12C(=O)Nc1ccccc12 do in these assays?
MARV entry inh: -44%[14.2 µM]

How did Cc1cc(OC(=O)c2ccco2)c2c3c(c(=O)oc2c1)CCCC3 do in these assays?
AmpC inh detg: inconclusive; Lassa entry inh: inconclusive; MARV entry inh: 11µM*; AmpC no deterg: -41%; AMA1 RON2 block: 23%

How did c1ccc2c(c1)OCC(C1=NCCN1)O2 (configuration not stated) do in these assays?
AmpC inh detg: -12%; Lassa entry inh: 2.6µM*!; MARV entry inh: inconclusive; AmpC no deterg: -32%; AMA1 RON2 block: 72%

How did Cc1cc(NC(=O)Cc2ccsc2)ccc1Br do in these assays?
AmpC inh detg: inconclusive; AmpC no deterg: -36%; AMA1 RON2 block: 1%

How did COc1cc(OC)c(NC(=O)N2CCc3cc(S(=O)(=O)N4CCC(C)CC4)ccc32)cc1Cl do in these assays?
AmpC inh detg: -2%; Lassa entry inh: inconclusive; MARV entry inh: -1%[46.1 µM]

What do the screens show for `CCc1cc2c(=O)c(-c3ccc4c(c3)OCO4)coc2c(CN(C)C)c1O`?
AmpC inh detg: 3%; AmpC no deterg: 25µM*; AMA1 RON2 block: 7%

Results for CCN(CC)Cc1cc(O)c(CN(CC)CC)cc1O ?
AmpC inh detg: -2%; AmpC no deterg: -3%; AMA1 RON2 block: 7.9µM*

Results for Cc1ccc(/C=N/Nc2cccc(C(=O)O)c2)s1 ?
AmpC inh detg: -13%; Lassa entry inh: 1.6µM*; MARV entry inh: 1.1µM*; AmpC no deterg: -18%; AMA1 RON2 block: -16%

Results for N#Cc1c[nH]n2c(NC3CCCC3)c(-c3ccc(Cl)cc3)nc12 ?
AmpC inh detg: 17%; Lassa entry inh: -27%[46.1 µM]; MARV entry inh: 1.4µM*

How did Cc1cccc(C)c1OCc1nc2ccccc2c(=O)n1/N=C/c1c[nH]c2ccccc12 do in these assays?
AmpC inh detg: -4%; Lassa entry inh: 2.5µM*; MARV entry inh: inconclusive; AmpC no deterg: -11%; AMA1 RON2 block: -3%

How did COc1cc(CN(C(=O)c2cccc(C)c2)c2ccccn2)cc(OC)c1OC do in these assays?
AmpC inh detg: 18%; Lassa entry inh: -27%[46.1 µM]; MARV entry inh: 0%[46.1 µM]

What do the screens show for `COC(=O)C1=C(C)N(Cc2ccccc2)C(=NCc2cc(OC)c(OC)c(OC)c2)NC1c1cccc(F)c1` (configuration not stated)?
Lassa entry inh: inconclusive; MARV entry inh: -17%[14.2 µM]

Results for Cc1ccc(-c2noc(CCC(=O)Nc3ccc(F)cc3Cl)n2)cc1 ?
AmpC inh detg: 10%; Lassa entry inh: 3%[46.1 µM]; MARV entry inh: 0%[46.1 µM]

Assay outcomes (PubChem)
